This is part of a sample that, as a whole, favours compounds with a hit. Of some 79,000 tested, about 15% had one in any assay. A number with no mark means an inactive call. Cut-off read from the data, not from the text of the source: active = growth inhibition above about 70%; inactive = the rest.

This experiment can be described thus: NCI Yeast Anticancer Drug Screen. Data for the bub3 strain (AID 167). Particulars: S. cerevisiae bub3 mutant strain, at 50.0 µM, stronger effect = higher value. How it is done:
Growth inhibition of yeast strains with defined genetic alterations is measured as a screen for potential anti-cancer activity. Selected strains with alterations in DNA damage repair or cell cycle control were exposed to compounds and growth inhibition was measured relative to vehicle treated controls. The strain used in this assay is bub3
Regarding `Cc1ccccc1C=O`, the growth inhibition is -0.2%.
The same measure for `C=C(C)C(=O)OCC(O)C[N+](C)(C)C` (stereo not given): 5.1%; for `CN/C=C(/OCc1ccccc1)c1ccc(O)c(O)c1`: -19.7%; for `CC(=O)Nc1ccc2c(c1)C(N1CCCCC1)c1ccccc1-2` (stereo not given): -2.6%.
As to `Cn1c(N(CCO)CCO)cnc1[N+](=O)[O-]`, the growth inhibition is -17.6%.
The same measure for `O=C(O)c1ccc(NC(=S)Nc2ccc(C(=O)O)cc2)cc1`: -6.15%; for `CCCCCC(=O)/C=C/CC(CCCCCCC#N)C(CC(OC)OC)[N+](=O)[O-]` (stereo not given): -1.75%.
For `CCOC(=O)c1c(C)[nH]c(C2=NCCC2)c1C`, the growth inhibition is 2.95%.
The same measure for `O=C1OC(c2ccccc2Cl)Sc2ccccc21` (stereo not given): 55.8%; for `CCOC(=O)C(NC(C)=O)C(=O)OCC`: -7.15%.
For the compound `CCCCCCCCCCCCCCCCC[CH2][Sn]([Cl])([CH2]CCCCCCCCCCCCCCCCC)[CH2]CCCCCCCCCCCCCCCCC`, the growth inhibition was -2.1%.
For `c1ccc(N2CCN(C(c3cccs3)N3CCN(c4ccccc4)CC3)CC2)cc1` the value was -5.5%; for `CCCN(Cc1ccccc1)CC(O)c1ccc(Cl)cc1` (stereo not given), 32.9%.
The same measure for `Cc1c(C(=O)OCCCl)c(=O)n(-c2ccccc2)n1C`: -33.5%; for `COc1ccc([N+](=O)[O-])c(OC)c1`: -23.4%; for `O=[N+]([O-])c1ccc(C(O)(C#CCN2CCCC2)c2ccccc2)cc1` (stereo not given): 3.5%.
Regarding `CN1C(=O)/C(=C2\SC(=O)N(CN3CCCCC3)C2=O)c2cc(Br)ccc21`, the growth inhibition was -2.45%.
For `CCOC(=O)CCC(NC(=O)C(CCC(=O)OCC)NC(=O)C(Cc1ccc([N+](=O)[O-])cc1)NC(C)=O)C(=O)NNC(=O)OC(C)(C)C` (stereo not given) the value was -23.6%.
Regarding `CCOC(=O)Nc1ccc([N+](=O)[O-])cc1[N+](=O)[O-]`, the growth inhibition is 8.6%.
As for `Cc1ccc(S(=O)(=O)N2CCC(C(=O)N3CCCC3)(c3cccc(C)c3)CC2)cc1`, the growth inhibition was -38.5%.
For `OC1CCCN(Cc2ccccc2)C1` (stereo not given) the value was 11.3%; for `Fc1c(F)c(F)c(-c2nnc(-c3c(F)c(F)c(F)c(F)c3F)o2)c(F)c1F`, 9.3%.
The same measure for `CC1CCCN2C(=O)CN(Cc3ccccc3)CC(=O)N12` (stereo not given): 3.1%; for `Cc1cc(C)n(-c2ccc(Cl)nn2)n1`: 9%; for `N#CC(C#N)c1ccc(C(C#N)C#N)cc1`: -12.3%.
The same measure for `O=C(O)c1ccc2ncc(-c3ccccc3)nc2c1`: -7.4%; for `O=C1C=CC(=O)N1n1c(-c2ccccc2)n[nH]c1=O`: -8%.
`COC(=O)Nc1cc2c3c(c1)CCCN3CCC2`: the growth inhibition is 10.1%.
The same measure for `COc1ccc(C2C(C#N)=C(S)N(C3OC(COC(C)=O)C(OC(C)=O)C(OC(C)=O)C3OC(C)=O)C(c3ccccc3)=C2C(C)=O)cc1` (stereo not given): -38.9%.
The same measure for `N#Cc1c(N)nc(Nc2cccc3ccccc23)c(C#N)c1C#N`: 29.4%.
For `O=C(NCCCCCCNC(=O)NCc1ccc(Cl)c(Cl)c1)NCc1ccc(Cl)c(Cl)c1` the value was -1.9%; for `Cc1ccc(S(=O)(=O)N/N=C/c2cc([N+](=O)[O-])ccc2O)cc1`, 9.5%; for `O=C(O)c1cc(=O)[nH]c(=O)[nH]1`, -6.5%.
For `O=C(NC(=O)c1c(F)cccc1F)Nc1ccc(C(O)(C(F)(F)F)C(F)(F)F)cc1`, the growth inhibition was 6%.
The same measure for `Cn1c(=O)c2[nH]c(N(CCO)CCO)nc2n(C)c1=O`: -2.3%; for `C=C(C)C(=O)NC(Cc1cnc[nH]1)C(=O)O` (stereo not given): 15.2%.
For the compound `O=C1/C(=C/c2ccc3c(c2)OCO3)CC/C1=C\c1ccc2c(c1)OCO2`, the growth inhibition was -13.7%.
For `Fc1ccccc1CSc1n[nH]c(=S)c2nc[nH]c12` the value was 0.3%.
The same measure for `O=S1C2CCC(Br)C1CCC2Br` (stereo not given): 5.5%.
For `COc1ccc(CCNC(=O)CC2CCN(Cc3ccccc3)CC2)cc1OC` the value was -3.45%.
